# ± gives the standard deviation of the averaged measurements. Whole data set: some 25,000 sequences, median “ln(normalized median fluorescence intensity)” near 10, cut for the highest 2% near 12. For the sample, the highest values were picked, then their nearest neighbours and some sequences at random.
# System: PfAP2-G AP2 domain (GST-tagged)
# Assay: gcPBM binding intensity (ln(normalized median fluorescence intensity)); higher = stronger DNA binding
# Summary of the method: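 Alexa488 anti-GST antibody, scanned at 488 nm, detected GST-tagged P. falciparum DNA-binding domains that had been expressed in E. coli and incubated for 1 h on an Agilent 4 × 180k array. The array carried primer-extended double-stranded 36-bp intergenic genomic probes and negative controls. Binding intensity is the highest Masliner-normalised natural-log median intensity across replicate spots of either orientation of each probe.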
row,Sequence,gcPBM binding intensity (ln)
1,AGGCGTGAAATATACGTACACACATTATTTATATTT [CACACA_site2558],11.6 ± 1
2,AATGTACAAATACGTACACACATATATATATATATA [CACACA_site1542],11.6 ± 0.93
3,TACATATACATATACACACACACACCCAAATAAATA [CACACA_site1344],10.3 ± 0.35
4,TGTAGAGCGCAAAGTAGTACTACAAATTATGGAGGG [XGTACX_site3022],11.8 ± 1
5,CATACACCCAGACACACACACATATATATATATATA [CACACA_site634],10.3 ± 0.39
6,GATAATGAATGATGCACACTAAAAATATTCTACAAC [CACACA_site3622],10.185 ± 0.007
7,ATATATTAATAATTTTGTACGCATTTCCTTTTTATT [XGTACX_site1638],11.5 ± 1
8,AATACTAAAAAGTGTACACATACATAAAAAATTGCA [CACACA_site5620],11.6 ± 0.87
9,GAATTAAAATAATACGTACACACATGTATAATACAT [CACACA_site1004],11.7 ± 1.2
10,TTTTCAAAATGTTGTACACACAAAAAAAAAAAAAAA [CACACA_site1550],11.5 ± 1
11,AAATATATATTCAAAAGTACACAATTTGTTAATAAT [XGTACX_site8917],11.4 ± 0.82
12,ATATATATATATATATGTACTTATATATAATATAGA [XGTACX_site3488],11.2 ± 0.79
13,TATATTTATACAATATGTACATATTATATATATATA [XGTACX_site3098],11 ± 0.59
14,TATTTTGTTTTAAAAGTACACACTTTTAATTAGATT [CACACA_site1180],11.5 ± 1
15,TTAACCACTAAAAGTACACACATATATACATATATA [CACACA_site3912],11.4 ± 0.92
16,TAAAAATATTTTCATTGTACATATATATAAATATAT [XGTACX_site1123],10.9 ± 0.61
17,AATAATATTTAATACGCACACAATAATAATATAAAA [CACACA_site1763],10.4 ± 0.32
18,TTTTGGATCATTTGTTGTACATATGCAAAAAAAAAA [XGTACX_site3157],11.3 ± 0.91
19,GCACCAAAAAAAAGACGTACAGTTATATTAAAATAG [XGTACX_site8926],11.7 ± 1
20,ATATATACATATATATGTACGTATATTTTTATTTCT [XGTACX_site6198],11.6 ± 1.1
21,TAAATTAATAAAAAGTGTACATAATATACATATATA [XGTACX_site8604],11.3 ± 0.66
22,TTGCATTAATTTATGTGTACATATAAATTTTTATTT [XGTACX_site3060],11.6 ± 0.88
23,AATATAAAAAAAAAATGTACATATTATATATATATA [XGTACX_site5113],11.1 ± 0.72

row,Sequence,gcPBM binding intensity (ln)
1,AAAAAAAAAAGGTGTACATGCAAAATAAATTCTTAA [TGCATGCA_site556],11.6 ± 1.1
2,TAAATTTTTTTTTTTTGTACACAAAAATATAATATT [XGTACX_site8151],11.4 ± 0.98
3,TAAAAATGGGTATGTACACACTTTATTTTTAATACA [CACACA_site5404],11.5 ± 0.92
4,ACTTTTTTAATGTTACGTACACATAAATAATAATTA [XGTACX_site8092],11.6 ± 0.9
5,AAAAAAATAATAAAATGTACAAATAAACACATAAAG [XGTACX_site5102],10.8 ± 0.39
6,ATATATATATATATATGTACACATAAAAAGAAAGAA [XGTACX_site1603],11.7 ± 1.1
7,AAAAAAAATTAAATAAATAAATATACACATATATAT [GTGCAC_negctrl_site394],9.47 ± 0.26
8,AGAAATATATATATATATATATATATATATATATAT [TGCATGCA_negctrl_site375],10 ± 0.88
9,ATAATAATATTGTGTACACAATAATTTGTCAAATCA [CACACA_site6019],11.7 ± 0.86
10,TTTTTTTTAAGAGATAGTACATAAATATTATAATAT [XGTACX_site4685],11.1 ± 0.86
11,TTTTCATTTTTTTTTTTTTTTTTTTTTCTTTTTTTT [CACACA_negctrl_site1312],9.52 ± 0.099
12,GTACAGATGTAGTATGCATGTAATTATATATAAATT [TGCATGCA_site292],11.1 ± 0.47
13,ATATATATTTATAGGTGTACAAAATACTATTTTAGG [XGTACX_site8499],11.3 ± 0.82
14,TAATAAATCAAATGCACACACACAAAAAAAAAAAAA [CACACA_site161],10 ± 0.49
15,AAAAGACATTTTTTTTTATAAATACACACGTACGTG [TGCATGCA_negctrl_site281],11.1 ± 0.72
16,TTTTTCCAATCAGATGCATGTTACTATATTTGGTTC [TGCATGCA_site52],9.96 ± 0.014
17,ATATATATACTGTGTACACACATATGTATTTATATA [CACACA_site4600],11.6 ± 0.78
18,TGTACAAATATGTACACACACACATATTTATTTATA [CACACA_site6419],11.5 ± 0.95
19,TATTTATACTAATATGCATGTAATCGAAATACAGCT [TGCATGCA_site457],9.685 ± 0.078
20,ATTTATTTTGTTGTTGTTTTTATTTGATTGTTTTAT [CACACA_negctrl_site1275],9.785 ± 0.007
21,ATGTAGGTTAATTATTGTACGTAGGGGGTGTATATT [XGTACX_site3973],11.8 ± 1.2
22,AACAATGTTGTACATACACACACACTAATAAAAAAT [CACACA_site8758],11.4 ± 0.95
23,TTTTTTTTTTTTTTTTTTTGTCTTATATATTACGGA [CACACA_negctrl_site322],9.64 ± 0.67

row,Sequence,gcPBM binding intensity (ln)
1,ATACAATAAAGGTGTACACATATATGATGCAAGATG [CACACA_site5897],11.7 ± 0.93
2,TGTAAGTATTCTTGAGGTACACATATAAATATAGTA [XGTACX_site3207],11.4 ± 0.79
3,ATAATCCTTGGACACACACACACACTAGTAAATAAA [CACACA_site4423],10.9 ± 0.57
4,TGCTGTATATTTTTCTGTACACATTTATATATTCCA [XGTACX_site6244],11.6 ± 0.87
5,TAAACATTCTTATATAGTACCCATATTAAAATATAC [XGTACX_site8014],10.8 ± 0.58
6,TGATGCAAGATATATACACACATATAAATATAAATA [CACACA_site7429],9.8 ± 0.042
7,ATACATATATACATACGTACTTATATACATATGTGC [XGTACX_site5268],10.9 ± 0.42
8,GTCTTAAAAATTAAAACACACGTTCACTTTCATATT [CACACA_site5803],10.05 ± 0.021
9,TAATTTATAAAAAATTGTACATTAAACATATATATA [XGTACX_site5164],10.8 ± 0.56
10,TATTTTTTTAATAACTGTACTTTTTTGTCAAATGGA [XGTACX_site4179],11.7 ± 1.2
11,TAGCGCATAAAAAAAAAAAAATATATACTAATAAAT [GTGCAC_negctrl_site276],9.57 ± 0.071
12,TATTTATACATACGTACACACAAATATTAAAATATA [CACACA_site7004],11.5 ± 0.96
13,TTACTTATAAATAAATATACAAAAATGTTATATATA [XGTACX_negctrl_site223],9.625 ± 0.078
14,TCCTAATGCTACCACACACACAAAAACAAATAATAA [CACACA_site2610],10.5 ± 0.57
15,TATTATGTATGTATATGTACGTATCTTATTTTATTT [XGTACX_site5008],11.3 ± 0.76
16,CCATATATTTGGTATAGTACTTTTTATTTTATTTCA [XGTACX_site8933],11.1 ± 0.5
17,TTATTAAAAATGGTATGTACGCACATAATATATATA [XGTACX_site3230],11.5 ± 0.71
18,TTTATGTAATATACATGTACAGAATATAAAATATAT [XGTACX_site6906],11 ± 0.54
19,TACACATACAGACATACACACATACACATATACACA [CACACA_site6918],10.2 ± 0.23
20,TTTTCCTTTCACAATGGTACACAAATATACATGCAA [XGTACX_site7244],11.2 ± 0.8
21,AAAAAAAAATATATATATATATATATAAATAAATTT [CACACA_negctrl_site519],9.315 ± 0.007
22,ATAAATAATTGTAGTTGTACATGATATTTTTATTAC [XGTACX_site550],11.1 ± 0.63
23,TTTGAAAAAAATTAATGTACATTTGAAATGACATAT [XGTACX_site3902],10.8 ± 0.52

row,Sequence,gcPBM binding intensity (ln)
1,ATATAATAATATTATACATGCAAAATATGTTCTTCA [TGCATGCA_site115],9.795 ± 0.049
2,AAGTATAAATAAAGGCGTACACATGTAAATTATATT [XGTACX_site126],11.7 ± 1.1
3,TATAAGCTAAGTTGTTGTACAAAAAGGAAAAGTATA [XGTACX_site3741],11.1 ± 0.59
4,AATTAATAAGAAAGGTGTACAGAAAAAAAAAAATAT [XGTACX_site2106],11.5 ± 0.8
5,CATATTTTCTTGTGTACACATTTATTTTATACTATA [CACACA_site6032],11.7 ± 0.97
6,ATATATATATATATATGTACATATTTTATTTAATTT [XGTACX_site1807],11.2 ± 0.69
7,TATATATATATGTGTACACAATTTATCTGTATTTAT [CACACA_site5945],11.8 ± 0.93
8,TATGTTCCGAAGGTTGTACACACATAGAAATATACA [CACACA_site9285],11.6 ± 0.8
9,TATTTATAAAAATATACACACATACAAATATGCATA [CACACA_site4555],9.815 ± 0.007
10,TTTCTCCCATTTTTTAGTACACAAAATATATATGTA [XGTACX_site7218],11.7 ± 1.1
11,TTATTTATTTAGTAGTGTACTTTTTATATTTATAAT [XGTACX_site5978],11.6 ± 0.99
12,TTACAATAAATTATAGTGCAATATTTTATTTAATAT,9.9 ± 0.26
13,TCTTTGTACTTTCACATGTACACCCAAATGGAAATT [CACACA_negctrl_site1442],11.8 ± 0.87
14,TTTGCCCAAAAAGGTACACACCACAATGTACATAAA [CACACA_site4599],11.9 ± 1.1
15,TATAAATAAATGTGTACACACATTAAAATCAAACGT [CACACA_site2340],11.7 ± 0.96
16,ATATATTATTATAACTGTACTTTTTTTGTGGTTAAT [XGTACX_site8266],11.5 ± 0.83
17,TTGTATATATATGGAAAAATATATATATATATATAT [GTGCAC_negctrl_site591],10.3 ± 0.83
18,ATAAATAAGATACGTACACACATATACAAAATATAC [CACACA_site3661],11.5 ± 0.95
19,TACACAGACGGACACACACACACACTAGAAAAAAAA [CACACA_site4435],11.7 ± 1.2
20,ATAAAACAAATGAGTACACACACATAAAAATTGAAA [CACACA_site7949],11.6 ± 1.2
21,CTGAACCCGTTATGGTGTACATAAAATAAGACACAG [XGTACX_site3484],11.6 ± 0.96
